# Results as given in PubChem BioAssay (NCI).
# About 83,000 compounds went through this panel and 20% of them were active in at least one assay; those are over-represented in the sample as a whole.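 How to read the values: 0–100, growth inhibition (40 = 60% inhibited); 0, no net growth; -100 to 0, cell death (-40 = 40% of starting cells died; -100 = all dead).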 A number with no mark means an inactive call. Activity calls are given as the source filed them. The calls were made as follows: active = growth percent below 10; inactive = the rest.
# Tested on: 786-0 renal
# Assay: NCI-60 one-dose screen, 48 h (100 = growth as untreated, 0 = no growth, -100 = all killed)
# Conditions: 10 µM unless noted
row,Compound,growth
1,COc1cc(-c2cc(-c3ccc(Nc4ccnc5cc(Cl)ccc45)cc3)nc(N3CCOCC3)n2)cc(OC)c1OC,-65.5% (active)
2,COC(=O)C1CCc2sc3ncnc(Nc4cn[nH]c4C(=O)Nc4ccc(CN5CCN(C)CC5)cc4)c3c21 (stereo unspecified),-4.45% (active)
3,CO/C=C/C(=O)c1cc2cnc3c(=N)cc(NC(=O)C(C)C)c([nH]1)c23,-44.6% (active)
4,CCN1CCN(c2nc(C)cc(N(CCNc3ccnc4cc(Cl)ccc34)Cc3ccc4c(c3)OCO4)n2)CC1,-24.5% (active)
5,N#CC(C#N)=NO,99.5%
6,C=CC(=O)N(C)[C@H]1C[C@H]2OC(C)(C1OC)n1c3ccccc3c3c4c(c5c6ccccc6n2c5c31)C(=O)NC4 (stereo partly specified),-74.2% (active)
7,Cc1ccc(NC(=O)NC(=O)CSc2nc3ccccc3nc2C)cc1,-16.3% (active)
8,C=CCn1c(=O)c2cnc(Nc3ccc(N4CCN(C)CC4)cc3)nc2n1-c1cccc(C(C)(C)O)n1,14%
9,Clc1ccc2c(NCCNc3nc(N4CCCC4)nc4ccccc34)ccnc2c1,-77.4% (active)
10,Clc1ccc(/C=C/c2cc(N3CCOCC3)c3cc(Cl)c(Cl)cc3n2)cc1,-11% (active)
11,Nc1ncnc2c1ccn2-c1cccc(NC(=O)c2ccc(N3CCOCC3)c(C(F)(F)F)c2)c1,86.4%
12,CC12O[C@H](C[C@@H](OC(=O)CCC(=O)O)[C@H]1O)n1c3ccccc3c3c4c(c5c6ccccc6n2c5c31)C(=O)NC4=O,36.8%

# Tested on: COLO 205 colon
# Assay: as above
# Conditions: 10 µM unless noted
row,Compound,growth
1,C=CCC(=O)N[C@H](/C=C/C(=O)O)Cc1ccc(-c2cc(Cl)cc(Cl)c2)cc1,95.7%
2,CCN1CCN(c2cc(C)nc(N(CCCNc3ccnc4cc(Cl)ccc34)Cc3cccs3)n2)CC1,-80.2% (active)
3,COC(=O)CCCNc1c(-c2c(O)c(O)cc3c(O)c(-c4c(C)cc5c(-c6nc7ccccn7c6NCCCC(=O)OC)c(O)c(O)cc5c4O)c(C)cc23)nc2ccccn12,87%
4,Cn1ncc(Cl)c1-c1cc(C(=O)N[C@H](CN)Cc2ccc(F)c(F)c2)oc1Cl,-77.9% (active)
5,O=c1[nH]c(N2CCOCC2)nc2scc(-c3ccccc3)c12,101%
6,Cc1cc2c(-c3nc4ccccn4c3NC3CCCCC3)c(O)c(O)cc2c(O)c1-c1c(C)cc2c(-c3nc4ccccn4c3NC3CCCCC3)c(O)c(O)cc2c1O,14.8%
7,CC(C)C1CCC(C)C(C2(C#N)C(N)=NC(N)=C2C#N)C1=O (stereo unspecified),100%
8,Cc1cc(N2CCCC2)nc(N(CCCNc2ccnc3cc(Cl)ccc23)Cc2ccc3c(c2)OCO3)n1,-73.8% (active)
9,[2H]C1([2H])[C@H](C)O[C@H](C)C([2H])([2H])N1c1ccc(NC(=O)c2cccc(-c3ccc(OC(F)(F)F)cc3)c2C)cn1,81.6%
10,Cc1cc2c(-c3nc4ccccn4c3NC34CC5CC(CC(C5)C3)C4)c(O)c(O)cc2c(O)c1-c1c(C)cc2c(-c3nc4ccccn4c3NC34CC5CC(CC(C5)C3)C4)c(O)c(O)cc2c1O,6.77% (active)
11,CC[C@H](Nc1ncnc2nc[nH]c12)c1nc2cccc(F)c2c(=O)n1-c1ccccc1,96.1%
12,COC(=O)C1=C(C(=O)OC)C23C=C(C)C1C2=C(C)C1(CC1)[C@@](C)(O)C3=O (stereo partly specified),-51.9% (active)
13,c1ccc2c(c1)CCN(NCCN1CCCC1)C2,91.8%
14,Cc1cc(N(CCNc2ccnc3cc(Cl)ccc23)Cc2cccs2)nc(Cl)n1,-75.3% (active)
15,COc1cc(-c2nc(C(=O)Nc3ccc(C)cc3)nn2-c2ccc(F)c(F)c2)cc(OC)c1OC,95.8%
16,O=C(Cn1c(=O)ccn(CCCCCCCCOc2ccc(Br)cc2)c1=O)Nc1ccc(Oc2ccc(Cl)cc2)cc1,76.7%
17,Cc1ccc(-c2cc3c(SCC(=O)Nc4cc(C(F)(F)F)ccc4Cl)nccn3n2)cc1,27%
18,CCCc1cc2cc(-n3nc(C)c4c3CC(C)(C)CC4=O)cc(NC3CCC(O)CC3)c2c(=O)[nH]1 (stereo unspecified),-10.1% (active)
19,COc1ccc(C(=O)c2cc(OC)c(OC)c(OC)c2)cc1/C=C/C(=O)c1ccc(F)cc1,79.3%
20,CC(C)=CCc1cc2c(cc1O)C1=C(C(=O)C3=C(C1=O)S(=O)(=O)CCN3)C(C=C(C)C)O2 (stereo unspecified),-69.8% (active)

row,Compound,growth
1,CN1CCN(c2nc(NCCNc3ccnc4cc(Cl)ccc34)c3ccccc3n2)CC1,-62.6% (active)
2,COc1ccc(CCCc2c3[n+](cc4c(OC)c(OC)ccc24)CCc2cc4c(cc2-3)OCO4)cc1,-11.2% (active)
3,N#Cc1cc2[nH]c3ccc(OC(F)(F)F)cc3c2oc1=O,86.8%
4,CCN1CCN(CCCN(C[C@H]2Cc3ccccc3CN2)[C@H]2CCCc3cccnc32)CC1,97.2%
5,Clc1ccc2c(NCCCNCc3ccc4c(c3)OCO4)ccnc2c1,-56.6% (active)
6,Cc1cc(N2CCOCC2)nc(N(CCNc2ccnc3cc(Cl)ccc23)Cc2cccs2)n1,-69.2% (active)
7,CCN1CCN(c2cc(C)nc(N(CCCNc3ccnc4cc(Cl)ccc34)Cc3ccc4c(c3)OCO4)n2)CC1,-82.6% (active)
8,COc1cc(-c2cc(-c3ccc(Nc4ccnc5cc(Cl)ccc45)cc3)nc(N3CCOCC3)n2)cc(OC)c1OC,32.4%
9,COC(=O)C1CCc2sc3ncnc(Nc4cn[nH]c4C(=O)Nc4ccc(CN5CCN(C)CC5)cc4)c3c21 (stereo unspecified),-70.8% (active)
10,CO/C=C/C(=O)c1cc2cnc3c(=N)cc(NC(=O)C(C)C)c([nH]1)c23,-33.8% (active)
11,CCN1CCN(c2nc(C)cc(N(CCNc3ccnc4cc(Cl)ccc34)Cc3ccc4c(c3)OCO4)n2)CC1,-75.8% (active)
12,N#CC(C#N)=NO,113%
13,C=CC(=O)N(C)[C@H]1C[C@H]2OC(C)(C1OC)n1c3ccccc3c3c4c(c5c6ccccc6n2c5c31)C(=O)NC4 (stereo partly specified),-75.3% (active)
14,Cc1ccc(NC(=O)NC(=O)CSc2nc3ccccc3nc2C)cc1,81.1%
15,C=CCn1c(=O)c2cnc(Nc3ccc(N4CCN(C)CC4)cc3)nc2n1-c1cccc(C(C)(C)O)n1,-29.5% (active)
16,Clc1ccc2c(NCCNc3nc(N4CCCC4)nc4ccccc34)ccnc2c1,-81.4% (active)
17,Clc1ccc(/C=C/c2cc(N3CCOCC3)c3cc(Cl)c(Cl)cc3n2)cc1,98.1%
18,Nc1ncnc2c1ccn2-c1cccc(NC(=O)c2ccc(N3CCOCC3)c(C(F)(F)F)c2)c1,49%
19,CC12O[C@H](C[C@@H](OC(=O)CCC(=O)O)[C@H]1O)n1c3ccccc3c3c4c(c5c6ccccc6n2c5c31)C(=O)NC4=O,-16.4% (active)
